Activity calls are given as the source filed them. How the source made its calls: active means hit-call score of the fitted dose curve at least 0.9, where 1 is the maximum; inactive means score below 0.9.
Tests used:
Details in all cases: mRNA level, 48 h; actives raise or lower the signal
[1] = read-out: Peroxisomal acyl-coenzyme A oxidase 1 (ACOX1) gene, ACOX1 (gene 51); assay: LTEA_HepaRG_ACOX1: Life Technologies and Expression Analysis (LTEA) Assay for Peroxisomal acyl-coenzyme A oxidase 1 (ACOX1) gene using HepaRG (AID 2283467)
Method in brief: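 Measured by qRT-PCR against three housekeeping genes: ACOX1 transcript change in human HepaRG cells after 48 h dosing. Concentrations ran up to 100 uM in half-log steps. Curves were fitted bidirectionally relative to 0.5% DMSO.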

[2] = read-out: Bcl-2 (BAD) gene, BAD (gene 572); assay: LTEA_HepaRG_BAD: Life Technologies and Expression Analysis (LTEA) Assay for Bcl-2 (BAD) gene using HepaRG (AID 2283469)
Method in brief: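 BAD transcript change, measured by qRT-PCR against three housekeeping genes and fitted in both directions relative to 0.5% DMSO, after 48 h chemical treatment of human HepaRG liver cells at concentrations up to 100 uM.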

[3] = read-out: Bcl-2 (BAX) gene, BAX (gene 581); assay: LTEA_HepaRG_BAX: Life Technologies and Expression Analysis (LTEA) Assay for Bcl-2 (BAX) gene using HepaRG (AID 2283470)
Method in brief: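 Differentiated HepaRG cells exposed 48 h in serum-free induction medium, eight half-log concentrations from 100 uM, in duplicate, 0.5% DMSO vehicle. BAX mRNA by TaqMan qRT-PCR, normalised to ACTB, GAPDH and POLR2A.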

[4] = read-out: adenosine kinase (ADK) gene, ADK (gene 132); assay: LTEA_HepaRG_ADK: Life Technologies and Expression Analysis (LTEA) Assay for adenosine kinase (ADK) gene using HepaRG (AID 2283471)
Method in brief: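 HepaRG (human liver), 48 h chemical exposure, 8-pt half-log series, top 100 uM, 0.5% DMSO vehicle. Readout: ADK mRNA by qRT-PCR vs housekeeping genes; bidirectional curve fit relative to DMSO baseline.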

[5] = read-out: Alpha-fetoprotein (AFP) gene, AFP (gene 174); assay: LTEA_HepaRG_AFP: Life Technologies and Expression Analysis (LTEA) Assay for Alpha-fetoprotein (AFP) gene using HepaRG (AID 2283472)
Method in brief: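 Differentiated human HepaRG cells exposed 48 h in serum-free induction medium, 8-point half-log series from 100 uM in 0.5% DMSO, duplicate. AFP mRNA by qRT-PCR, normalized to ACTB, GAPDH, POLR2A; bidirectional fit vs DMSO.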

BCL2L11 (gene 10018) = assay: LTEA_HepaRG_BCL2L11: Life Technologies and Expression Analysis (LTEA) Assay for Bcl-2 (BCL2L11) gene using HepaRG (AID 2283473)
Method in brief: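 Read-out is BCL2L11 transcript level by qRT-PCR, normalized to three housekeeping genes and fitted bidirectionally against 0.5% DMSO vehicle. HepaRG cells received chemicals for 48 h in serum-free induction medium, 100 uM down in half-log dilutions.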

[6] = read-out: Apolipoprotein A-V (APOA5) gene, APOA5 (gene 116519); assay: LTEA_HepaRG_APOA5: Life Technologies and Expression Analysis (LTEA) Assay for Apolipoprotein A-V (APOA5) gene using HepaRG (AID 2283474)
Method in brief: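 Readout is APOA5 transcript level by qRT-PCR on Fluidigm dynamic arrays, normalized to three housekeeping genes. HepaRG cultures received chemicals for 48 h at up to 100 uM (half-log steps, 0.5% DMSO), with gain or loss scored relative to DMSO.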

[7] = read-out: Apoptosis regulator Bcl-2 (Homo sapiens) (UniProt P10415); assay: LTEA_HepaRG_BCL2: Life Technologies and Expression Analysis (LTEA) Assay for Bcl-2 gene using HepaRG (AID 2283475)
Method in brief: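 Differentiated human HepaRG cells in serum-free induction medium exposed 48 h, in duplicate, to 8-point half-log series from 100 uM in 0.5% DMSO. BCL2 mRNA by qRT-PCR (TaqMan/Fluidigm), normalized to ACTB, GAPDH, POLR2A; bidirectional fit against DMSO.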

[8] = read-out: Bcl-2 (BID) gene, BID (gene 637); assay: LTEA_HepaRG_BID: Life Technologies and Expression Analysis (LTEA) Assay for Bcl-2 (BID) gene using HepaRG (AID 2283476)
Method in brief: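 Gene expression by qRT-PCR in HepaRG cells after 48 h exposure, duplicate wells, eight half-log concentrations topping at 100 uM in 0.5% DMSO. Normalized to ACTB, GAPDH, POLR2A; bidirectional fitting relative to DMSO.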

Caspase-3 (Homo sapiens) = Caspase-3 (Homo sapiens) (UniProt P42574); assay: LTEA_HepaRG_CASP3: Life Technologies and Expression Analysis (LTEA) Assay for cysteine-aspartic acid protease (CASP3) using HepaRG (AID 2283477)
Caspase-3 (Homo sapiens), sequence (P42574 whole entry, looked up): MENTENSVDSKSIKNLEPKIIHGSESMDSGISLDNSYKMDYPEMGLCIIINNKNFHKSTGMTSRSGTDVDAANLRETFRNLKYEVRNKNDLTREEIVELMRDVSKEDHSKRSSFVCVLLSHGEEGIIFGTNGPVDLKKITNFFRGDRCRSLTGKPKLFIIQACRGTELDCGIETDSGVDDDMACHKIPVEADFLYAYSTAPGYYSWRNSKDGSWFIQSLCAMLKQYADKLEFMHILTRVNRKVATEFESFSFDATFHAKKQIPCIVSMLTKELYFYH
Method in brief: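 Read-out is CASP3 mRNA level by TaqMan qRT-PCR in human HepaRG cells after 48 h chemical exposure. Eight half-log concentrations topping at 100 uM were tested in 0.5% DMSO; gain or loss was fitted relative to DMSO.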

[9] = read-out: Cytochrome P450 (CYP24A1), CYP24A1 (gene 1591); assay: LTEA_HepaRG_CYP24A1: Life Technologies and Expression Analysis (LTEA) Assay for Cytochrome P450 (CYP24A1) using HepaRG (AID 2283478)
Method in brief: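 HepaRG, 48 h chemical exposure, 8-pt half-log CRC from 100 uM, 0.5% DMSO vehicle, duplicates. Endpoint: CYP24A1 mRNA by Fluidigm TaqMan qRT-PCR, normalized ACTB/GAPDH/POLR2A; gain/loss fit vs DMSO.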

[10] = read-out: Cytochrome P450 (CYP1A2), CYP1A2 (gene 1544); assay: LTEA_HepaRG_CYP1A2: Life Technologies and Expression Analysis (LTEA) Assay for Cytochrome P450 (CYP1A2) using HepaRG (AID 2283479)
Method in brief: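 CYP1A2 transcript induction or loss, quantified by Fluidigm qRT-PCR against three housekeeping genes, was fitted bidirectionally against 0.5% DMSO controls. Human HepaRG cells received eight half-log concentrations from 100 uM over 48 h.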

[11] = read-out: Cytochrome P450 (CYP2B6), CYP2B6 (gene 1555); assay: LTEA_HepaRG_CYP2B6: Life Technologies and Expression Analysis (LTEA) Assay for Cytochrome P450 (CYP2B6) using HepaRG (AID 2283481)
Method in brief: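 HepaRG cells plated 48 h, switched to serum-free induction medium, then dosed 48 h (8 points, half-log from 100 uM, 0.5% DMSO). RNA isolated; CYP2B6 expression measured by qRT-PCR; gain or loss fitted relative to DMSO.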

[12] = read-out: Cytochrome P450 2C19 (Homo sapiens) (UniProt P33261); assay: LTEA_HepaRG_CYP2C19: Life Technologies and Expression Analysis (LTEA) Assay for CYP2C19 using HepaRG (AID 2283482)
Method in brief: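 Transcript levels of CYP2C19 were quantified by qRT-PCR after HepaRG cells were treated for 48 hours with test chemicals up to 100 uM (eight half-log concentrations, 0.5% DMSO vehicle). Gain or loss of signal was fitted relative to DMSO.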

CYP2C8 (gene 1558) = assay: LTEA_HepaRG_CYP2C8: Life Technologies and Expression Analysis (LTEA) Assay for CYP2C8 using HepaRG (AID 2283483)
Method in brief: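 CYP2C8 mRNA induction or loss, by qRT-PCR normalized to ACTB/GAPDH/POLR2A, is read in HepaRG cells after 48 h treatment. Concentrations run from 100 uM down in half-log dilutions, with 0.5% DMSO as vehicle and baseline.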

CYP2C9 (gene 1559) = assay: LTEA_HepaRG_CYP2C9: Life Technologies and Expression Analysis (LTEA) Assay for CYP2C9 using HepaRG (AID 2283484)
Method in brief: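 Cells plated 48 h, switched to serum-free induction medium, then treated in duplicate for 48 h at eight concentrations (max 100 uM, 0.5% DMSO). RNA then analysed by qRT-PCR for CYP2C9; curves fitted in both directions relative to DMSO.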

CYP2E1 (gene 1571) = assay: LTEA_HepaRG_CYP2E1: Life Technologies and Expression Analysis (LTEA) Assay for CYP2E1 using HepaRG (AID 2283485)
Method in brief: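 HepaRG cells, plated 48 h, then exposed 48 h in serum-free induction medium to eight half-log concentrations from 100 uM in 0.5% DMSO, duplicate. CYP2E1 mRNA by qRT-PCR, normalized to ACTB/GAPDH/POLR2A; bidirectional fit versus DMSO.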

CYP4A11 (gene 1579) = assay: LTEA_HepaRG_CYP4A11: Life Technologies and Expression Analysis (LTEA) Assay for CYP4A11 using HepaRG (AID 2283486)
Method in brief: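 HepaRG, 48 h chem exposure, 8 conc (100 uM top, half-log), 0.5% DMSO vehicle; qRT-PCR readout, housekeeping-gene normalized; bidirectional curve fit vs DMSO baseline.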

Measured: AC50

Apoptosis regulator Bcl-2 (Homo sapiens), sequence (P10415 whole entry, looked up): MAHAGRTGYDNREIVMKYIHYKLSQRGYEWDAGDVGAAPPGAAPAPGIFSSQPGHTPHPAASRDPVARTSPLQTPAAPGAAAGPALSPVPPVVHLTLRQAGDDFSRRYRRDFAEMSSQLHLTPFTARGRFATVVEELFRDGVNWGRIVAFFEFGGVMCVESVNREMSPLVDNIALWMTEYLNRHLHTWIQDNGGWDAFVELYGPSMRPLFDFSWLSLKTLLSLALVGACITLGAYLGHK
Cytochrome P450 2C19 (Homo sapiens), sequence (P33261 whole entry, looked up): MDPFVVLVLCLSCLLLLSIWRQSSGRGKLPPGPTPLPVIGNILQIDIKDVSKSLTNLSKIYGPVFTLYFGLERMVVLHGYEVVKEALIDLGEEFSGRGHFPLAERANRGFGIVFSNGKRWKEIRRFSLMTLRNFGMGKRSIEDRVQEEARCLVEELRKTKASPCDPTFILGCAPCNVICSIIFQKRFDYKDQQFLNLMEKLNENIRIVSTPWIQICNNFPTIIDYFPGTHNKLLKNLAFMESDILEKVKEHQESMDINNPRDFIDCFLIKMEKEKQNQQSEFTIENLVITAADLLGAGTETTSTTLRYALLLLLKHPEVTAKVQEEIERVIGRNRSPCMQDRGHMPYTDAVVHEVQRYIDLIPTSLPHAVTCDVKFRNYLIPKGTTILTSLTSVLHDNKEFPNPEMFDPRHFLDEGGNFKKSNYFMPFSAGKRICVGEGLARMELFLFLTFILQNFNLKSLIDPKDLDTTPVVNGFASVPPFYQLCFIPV

O=S(=O)(O)C(F)(F)C(F)(F)C(F)(F)C(F)(F)C(F)(F)C(F)(F)F
active: [1] 6.58 µM | [6] 3.42 µM | [11] 24.6 µM | [12] 32 µM | CYP2C8 (gene 1558) 50 µM | CYP2C9 (gene 1559) 6.28 µM | CYP4A11 (gene 1579) 22.8 µM
inactive: all other assays above

CC#Cc1cc(C)nc(Nc2ccccc2)n1
active: [5] 26.4 µM | BCL2L11 (gene 10018) 13 µM | [10] 7.61 µM | [11] 10.3 µM | [12] 24.9 µM | CYP2C8 (gene 1558) 48 µM | CYP2C9 (gene 1559) 19.8 µM | CYP2E1 (gene 1571) 13.6 µM | CYP4A11 (gene 1579) 1.1 µM
inactive: [1] | [2] | [3] | [4] | [6] | [7] | [8] | Caspase-3 (Homo sapiens) | [9]

ClC1=C(Cl)[C@]2(Cl)[C@@H]3[C@@H](Cl)[C@H]4O[C@H]4[C@@H]3C1(Cl)C2(Cl)Cl
active: [5] 21.9 µM | [11] 0.526 µM | [12] 1.21 µM | CYP2E1 (gene 1571) 25.5 µM | CYP4A11 (gene 1579) 31.1 µM
inactive: all other assays above

COc1ccc(O)c(C(C)(C)C)c1
inactive: all assays above

CCC(C)(CC)c1cc(NC(=O)c2c(OC)cccc2OC)on1
active: [5] 28.9 µM | [10] 10.3 µM | [11] 3.2 µM | [12] 2.36 µM | CYP2C8 (gene 1558) 3.26 µM | CYP2E1 (gene 1571) 15 µM | CYP4A11 (gene 1579) 26.2 µM
inactive: all other assays above

O=S(=O)(O)C(F)(F)C(F)(F)C(F)(F)C(F)(F)F
active: [11] 52.5 µM
inactive: all other assays above

Cc1cc(-c2ccc(N)c(C)c2)ccc1N
active: [5] 34 µM | [10] 37 µM | [11] 9.15 µM | CYP2E1 (gene 1571) 16.3 µM
inactive: all other assays above

Cc1ccccc1CO[C@@H]1C[C@@]2(C(C)C)CC[C@]1(C)O2
active: [10] 76.3 µM | [11] 15.9 µM | [12] 32.5 µM | CYP2C8 (gene 1558) 50 µM | CYP2E1 (gene 1571) 50 µM
inactive: all other assays above

CCCN(CCC)N=O
active: [11] 11 µM
inactive: all other assays above

Cc1ccccc1[N+](=O)[O-]
active: [11] 13.9 µM
inactive: all other assays above

Cc1ccc(O)c(C)c1
inactive: all assays above

From PubChem BioAssay (EPA / NIEHS)
